# The list is not random: actives were taken first. Their share in the collection is about 3.3%.
# MazEF act = activators of E. coli MazEF toxin-antitoxin RNase, primary screen, biochemical, fluorescence, uHTS; AID 504720, 2011; activation, % at 20 µM; FAM/BHQ RNA-DNA oligo cleavage fluorescence, 5 h; actives 0.32% (n = 350,000); Endoribonuclease toxin MazF (Escherichia coli (strain K12)), P0AE70; in the data active means activation above about 50%
# Target sequence (P0AE70 whole entry, looked up): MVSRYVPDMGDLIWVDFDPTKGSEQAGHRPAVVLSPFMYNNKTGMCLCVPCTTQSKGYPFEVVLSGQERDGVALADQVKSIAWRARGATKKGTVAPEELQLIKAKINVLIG
# Anthrax LF prot = Bacillus anthracis LF protease inhibitors, primary screen, biochemical, multiplex microsphere, MLPCN library. multiplex microsphere protease cleavage assay. AID 588501, 2011. inhibition, % at 10 µM. actives 0.12% (n = 360,000); further: plate controls were buffer without enzyme for full effect and enzyme alone for no effect
# PriA SSB inh = inhibitors of Klebsiella pneumoniae PriA binding to SSB C-terminal tail, primary screen, biochemical, AlphaScreen. PriA–SSB C-terminal tail interaction (Klebsiella pneumoniae). AlphaScreen SSBct-PriA binding, biotinylated peptide. inhibition, % at 33 µM. actives 0.6% (n = 430,000). AID 1272365, 2023; in the data active means inhibition mostly above about 37%, no sharp cut-off; inactive means mostly below about 20%;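 further: plate controls were negative control peptide for no effect and reference peptide for full effect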
# BoNT-F LC inh = BoNT/F light chain protease inhibitors, primary screen, biochemical, flow cytometry, MLPCN library; Botulinum neurotoxin type F light chain protease (Clostridium botulinum); Multiplex microsphere protease cleavage assay; inhibition, % at 10 µM; actives 0.22% (n = 360,000); in the data active means inhibition above about 35%, passing the limit was not always enough; inconclusive means no clear call, values can overlap the other calls; further: plate controls were buffer without enzyme for full effect and enzyme alone for no effect
# BoNT-A LC inh2 = BoNT/A light chain protease inhibitors, primary screen, biochemical, flow cytometry, MLPCN library; actives 0.17% (n = 360,000); multiplex microsphere protease substrate cleavage; Botulinum neurotoxin type A light chain protease (Clostridium botulinum A str. ATCC 3502); AID 588499, 2011; inhibition, % at 10 µM; further: plate controls were buffer without enzyme for full effect and enzyme alone for no effect
# Bead autofluor = flagged as autofluorescent in microsphere protease counterscreen; fluorescence intensity (concentration not given with the values); AID 624483; compound autofluorescence counterscreen, microsphere flow cytometry; active compounds read high; actives 3.1% (n = 360,000); in the data active means fluorescence intensity above about 16000; inconclusive means no clear call, values can overlap the other calls
# * = called active by the depositor; ? = inconclusive; · = not tested or not shown. Unless noted, no stated cut-off is given here; in the data, active means inhibition above about 30%; inconclusive means no clear call, values can overlap the other calls; inactive means below that.
SMILES,MazEF act,Anthrax LF prot,PriA SSB inh,BoNT-F LC inh,BoNT-A LC inh2,Bead autofluor
Cn1cc(C(CC(=O)O)C(=O)O)c2ccccc21 (centres undefined),3,2,-5,-2,0,23907*
Cc1nc2ccccc2c(=O)n1-c1ccc(NC(=O)COc2ccc3c(c2)OCO3)cc1,·,·,-1,·,·,·
O=C(CCCCn1c(=S)[nH]c2ccsc2c1=O)NCc1ccco1,2,-9,-25,-4,-1,16657*
CCN1CCN(S(=O)(=O)c2cc(OC)ccc2OC)CC1,0,-1,-11,-3,0,24223*
Cc1ccsc1C(=O)NC(C)c1ccc2c(c1)OCO2 (centres undefined),12,-1,-8,-3,0,22863*
O=C(CSc1nc2ccccc2c(=O)n1-c1ccccc1)c1c[nH]c2ccccc12,-33,-1,-15,1,0,2530
CCC(C)(C)n1nnnc1C(C(C)C)N(CCN1CCOCC1)Cc1cc2cccc(C)c2[nH]c1=O (centres undefined),-8,0,-3,3,4,21802*
COc1ccc(CN2CCC(C(=O)N3CCN(c4ccccc4F)CC3)CC2)cc1OC,-1,5,-3,-3,0,9424
CC1(C)CC(=O)C(C=Nc2ccccc2)=C(O)C1,2,-4,-6,-10,0,2613
CCc1ccccc1NC(=O)/C=C/c1ccc(C)o1,·,·,2,·,·,·
Cc1ccccc1NC(=O)c1ccc(Nc2c([N+](=O)[O-])cc([N+](=O)[O-])c3ccccc23)cc1,8,-3,48*,-6,-1,2471
CNc1oc(-c2cccc3ccccc23)nc1C#N,-6,-5,-6,0,0,3241
Cc1ccc(Cn2ccc(NC(=O)c3cc(-c4ccco4)on3)n2)cc1,-17,-6,8,5,6,21800*
Cn1cccc1C(CNC(=O)c1ccc(C(C)(C)C)cc1)N1CCCC1 (centres undefined),·,·,9,·,·,·
O=C(Nc1cccc(C(F)(F)F)c1)N1CCC(c2nc(-c3ccc(F)cc3)no2)CC1,8,-3,-7,-3,2,20249*
COc1ccc(Oc2cnc3ccccc3n2)cc1,5,-1,-15,8,0,2240
CSCCC(NC(=O)OC(C)(C)C)C(=O)NC(C(=O)NC(CC(C)C)C(N)=O)C(C)C (centres undefined),6,11,-1,72*,2,9295
CCOC(=O)COc1ccc2c(c1)C(=O)CC(C)(C)O2,-2,-4,-18,5,4,21356*
O=C(Nc1ccn(Cc2c(F)c(F)cc(F)c2F)n1)c1ccc(COc2cc(Cl)ccc2Cl)o1,-7,-2,7,4,3,22103*
COc1ccc(C)cc1-n1nnnc1SCC(=O)NC1CCCC1,6,·,0,·,·,·
CCOc1ccccc1NC(=O)CSc1ccc(-c2ccccn2)nn1,·,·,116*,·,·,·
Nc1cc(=O)[nH]c(SCC(=O)N2CCCc3ccccc32)n1,6,-2,0,-8,-2,16983*
O=C(Nc1cccc2ccccc12)N1CC=C(c2ccccc2)CC1,78*,-2,-14,-13,0,4321
COc1ccc(N(C)C(=O)CCC(=O)Nc2ccc3nc(N4CCOCC4)cc(C)c3c2)c(OC)c1,-8,-2,-6,-2,0,16645*
O=C(N/N=C/c1ccc(OCc2ccccc2)cc1)c1cccs1,13,-9,·,6,2,20999*
SMILES,MazEF act,Anthrax LF prot,PriA SSB inh,BoNT-F LC inh,BoNT-A LC inh2,Bead autofluor
CCN(CC)c1ccc(/C=N/n2c(C)cc(C)cc2=O)cc1,2,-2,·,6,4,19156*
CCN(CC)C(=O)CSc1nnc2sc3ccccc3n12,-6,-7,-13,0,-1,19933*
CCCCCn1c(SCC#N)nc2cc(C(=O)N3CCc4ccccc4C3)ccc2c1=O,·,·,14,·,·,·
Fc1ccc(C=NN2CCCCC2)c(F)c1,·,·,43*,·,·,·
O=C(CC1CCCC1)NCc1cc(-c2cccs2)on1,·,·,-4,·,·,·
COc1ccc(/C=C/C(=O)NCc2cnn(C)c2C)cc1COc1ccc(Br)cc1,-13,-2,13,-4,-2,23817*
O=S(=O)(NCc1ccc([C@@H](O)c2ccco2)s1)c1ccc(N2CCCCS2(=O)=O)cc1,·,·,2,·,·,·

# Assay outcomes from PubChem BioAssay.
